Assay results: PubChem BioAssay AID488857 (Sanford-Burnham Center for Chemical Genomics, 2010)
Out of some 1,400 compounds screened, about 560 (40%) were called active.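 The calls were made as follows: active = mean inhibition over duplicate tests at 10 µM above 50%; inactive = the rest.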 The set was probably picked from earlier hits. Some of the results follow.

Experiment: ASC/caspase-1 reporter retest in S. cerevisiae at one dose, specificity check for NALP1 project (AID 488857)
Settings: S. cerevisiae ASC/Caspase-1, beta-galactosidase luminescence, 24 h; at 10 µM; active compounds read high

| SMILES | inhibition |
| --- | --- |
| Cc1c(NC(=O)c2cc3c(s2)-c2ccccc2OC3)cccc1[N+](=O)[O-] | 72% (active) |
| CCOCC(O)CNC(=O)c1ccc(OC2CCN(C(=O)c3cccnc3)CC2)cc1 (stereo unspecified) | 29.2% (inactive) |
| Cc1ccc(OC(=S)Nc2ccc(O)cc2)cc1 | 88.4% (active) |
| O=[N+]([O-])c1ccc(N2CCCCC2)cc1 | 39.5% (inactive) |
| O=C1c2ccccc2C(=O)c2c1ncn2-c1ccccc1 | 45.6% (inactive) |
| CN(Cc1ccccc1)c1ncnc2c1cnn2-c1ccccc1 | 66.2% (active) |
| O=C(Nc1ccccc1)Nc1ccc(Br)cc1F | 73.9% (active) |
| O=C(O)c1ccc2c(c1)N(Cc1cccc(F)c1)C(=O)CS2 | 19.6% (inactive) |
| CCOc1ccc(NC(=O)c2cc3c(C)nc4ccccc4c3o2)cc1 | 33.2% (inactive) |
| c1ccc2c(Nc3nc(N4CCOCC4)c4ccccc4n3)cccc2c1 | 95% (active) |
| C/C(=N\N1CCN(c2ccc(Cl)cc2)CC1)c1ccco1 | 36.9% (inactive) |
| CCOC(=O)c1sc(=S)n(-c2ccc(OC)cc2)c1C | 48.9% (inactive) |
| O=C(c1cnn2ccccc12)N1CCc2ccccc21 | 57.4% (active) |
| O=C(Nc1nc2ccccc2s1)C1c2ccccc2Oc2ccccc21 | 39.3% (inactive) |
| CCOC(=O)C1CCCCN1Cc1ccc(F)c(Br)c1 (stereo unspecified) | 40.2% (inactive) |
| O=C(CC(O)(C(F)(F)F)C(F)(F)F)Nc1ccc(Cl)c(Cl)c1 | 97% (active) |
| CCOc1ccc(NC2=C(OC)C(=O)c3ccccc3C2=O)cc1 | 44.1% (inactive) |
| CC[N+]1(CC)CC2=Cc3c(ccc4ccccc34)CC2C1 (stereo unspecified) | 35.5% (inactive) |
| CC(C)CC(=O)N1CCN(c2ccc([N+](=O)[O-])cc2Cl)CC1 | 39.9% (inactive) |
| O=S(=O)(NC1CCCCC1)c1ccc(F)c2ccccc12 | 57.7% (active) |
| O=C(NC1=NCCS1)c1ccc(Cl)s1 | 53% (active) |
| Cc1cc(Cl)c(OCCOCCN2CCC(C)CC2)c(Br)c1 | 53.7% (active) |
| CC(CC(=O)Nc1cccc(Cl)c1)c1ccccc1 (stereo unspecified) | 50% (active) |
| COc1ccc(CN2CCNC(=O)C2CC(=O)N(Cc2nccn2C)C(C)C)c(OC)c1 (stereo unspecified) | 26.1% (inactive) |
| Cc1nc2nc3c(cn2n1)C(=O)CCC3 | 23.6% (inactive) |
| COc1cc(N2C(=O)CSC2=S)cc(OC)c1OC | 81.3% (active) |

| SMILES | inhibition |
| --- | --- |
| O=[N+]([O-])c1cc(C(F)(F)F)ccc1NCCc1c[nH]c2ccc(O)cc12 | 70.5% (active) |
| COc1ccc(CN2CC(C(=O)NCCN3CCN(c4ccccc4F)CC3)CC2=O)cc1 (stereo unspecified) | 29.6% (inactive) |
| c1csc(CNc2nc3ccccc3n2CCN2CCOCC2)c1 | 35.6% (inactive) |
| Brc1cccc(OCCCCN2CCCCC2)c1 | 53.8% (active) |
| CC1=C/C(=N\OS(=O)(=O)c2ccccc2)C(C(C)C)=CC1=O | 91.2% (active) |
| Cc1noc(C)c1S(=O)(=O)N1CCC(C(=O)N2CCC(N3CCCCC3)CC2)CC1 | 23.3% (inactive) |
| COC(=O)c1ccc(Cn2cnc3c(cnn3-c3ccc(Cl)cc3)c2=O)o1 | 35.1% (inactive) |
| COc1ccc(OC)c(/C=c2\sc3nc(-c4cccs4)nn3c2=O)c1 | 23.2% (inactive) |
| O=C1OC(/C=C/c2ccc(Cl)cc2)=NC/1=C/c1ccco1 | 39.5% (inactive) |
| c1ccc2[nH]c3cc4ncnc4cc3nc2c1 | 46.6% (inactive) |
| COc1ccc(S(=O)(=O)N(CC(=O)N2CCOCC2)Cc2ccccc2)cc1C | 40.5% (inactive) |
| Cc1ccc(C(=O)c2no[n+]([O-])c2C(=O)c2ccc(C)cc2)cc1 | 77.2% (active) |
| O=[N+]([O-])c1ccc(OCC(O)CN2CCN(c3ccccc3F)CC2)cc1 (stereo unspecified) | 51.8% (active) |
| CSc1cc(N2CCOCC2)nc(-c2ccccc2Cl)n1 | 74.1% (active) |
| C=CCNCCOCCSc1ccc(Cl)cc1 | 42.4% (inactive) |
| O=C(/C=N/O)Nc1cccnc1 | 41.3% (inactive) |
| COc1ccc(C2SCC(=O)N2CCCN(C)C)cc1 (stereo unspecified) | 39.6% (inactive) |
| COc1ccc(N2CCN(CC(=O)NC(=O)NCc3ccco3)CC2)cc1 | 33.3% (inactive) |
| Cc1oc(C(=O)O)cc1COc1ccc2c3c(c(=O)oc2c1)CCC3 | 46.1% (inactive) |
| COc1ccccc1OCC(=O)NCCSCc1ccccc1Cl | 65.5% (active) |
| CCc1cc(OCCCCNCc2ccccc2)ccc1Cl | 44.5% (inactive) |
| CCOC(=O)NC1(NCc2ccccc2)Oc2ccccc2O1 | 38.3% (inactive) |
| Cc1[nH][nH]c(=O)c1C(c1ccc(-c2ccc(Cl)c(Cl)c2)o1)c1c(C)[nH][nH]c1=O | 39.9% (inactive) |
| OC(COc1ccc2c(c1)CCC2)CN1CCN(c2ccccc2F)CC1 (stereo unspecified) | 78% (active) |
| Cc1ccc(C(=O)Oc2ccc3c(c2)ncn3C)cc1 | 61.9% (active) |
| Cc1ccc(Cl)cc1N1CCN(S(C)(=O)=O)CC1 | 33.1% (inactive) |

| SMILES | inhibition |
| --- | --- |
| COc1ccc(Nc2ncccc2C(=O)NCc2ccccc2)cc1 | 67% (active) |
| Cc1cs/c(=N\N=C\c2ccccc2)n1Cc1ccco1 | 54.1% (active) |
| Cc1cc(C)n(C(C[N+](=O)[O-])c2ccc(Cl)cc2)n1 (stereo unspecified) | 99.2% (active) |
| O=C(NCc1cccs1)c1csc2ccccc12 | 57.2% (active) |
| O=C(Cc1ccc(-n2c(=O)[nH]c3ccccc3c2=O)cc1)N1CCN(c2ccccc2)CC1 | 17.4% (inactive) |
| Cc1ccc(C(C[N+](=O)[O-])c2c(N)n(C)c(=O)n(C)c2=O)cc1 (stereo unspecified) | 98.2% (active) |
| COc1ccc(CCNC(=O)CN2CCC(C)CC2)cc1OC | 28.1% (inactive) |
| O=C(CCNC(=O)c1ccccc1Cl)Nc1ccc2c(c1)OCO2 | 34.6% (inactive) |
| CCCN(CCC)C(=O)Cn1c(=O)n(CCCCC(=O)NCc2ccco2)c(=O)c2ccccc21 | 49% (inactive) |
| CCCCCCCCCCOC(=O)Cn1c(COc2ccc(Cl)cc2)[n+](C)c2ccccc21 | 29.6% (inactive) |
| Cc1cc2ncn(/N=C/c3ccc([N+](=O)[O-])s3)c2cc1C | 67.8% (active) |
| CC[n+]1c(/C=C/N(C)c2ccccc2)n(-c2ccccc2)c2ccc(-c3nc4ccccc4s3)cc21 | 64.5% (active) |
| O=C1C=CC(=O)N1CCNc1ncc(C(F)(F)F)cc1Cl | 44% (inactive) |
| Cc1cc(Cl)c(OCCCCN2CCOCC2)c(Br)c1 | 30.6% (inactive) |
| CCc1ccc(CC(=S)N2CCOCC2)cc1 | 51.4% (active) |
| CSc1nc(C)cc(OCCO)n1 | 40.9% (inactive) |
| COc1ccc2nc3oc(C(=O)Nc4ccc(OC)c(OC)c4)cc3cc2c1 | 36.3% (inactive) |
| CCOc1cccc(N2C(=O)CC(N3CCN(c4ccc(S(=O)(=O)CC)cc4)CC3)C2=O)c1 (stereo unspecified) | 34.4% (inactive) |
| CC1=C(C(=O)Nc2ccc(Cl)cc2)C(c2ccco2)NC(=O)N1 (stereo unspecified) | 15.8% (inactive) |
| Cc1cc2ccccn2c1C(C[N+](=O)[O-])c1ccc(N(C)C)cc1 (stereo unspecified) | 21.9% (inactive) |
| CCCc1nn(C)c(C(=O)Nc2cccc(C)c2)c1Cl | 65.5% (active) |
| COCCN(CCOC)c1ncnc2c1cnn2-c1ccc(Cl)cc1 | 69.3% (active) |
| Cc1ccc2nc(N(CCCN(C)C)C(=O)c3sc4ccccc4c3Cl)sc2c1 | 31.8% (inactive) |
| CCC(=O)N(Cc1cc2c(C)ccc(C)c2[nH]c1=O)C1CCCCC1 | 36.8% (inactive) |
| Cc1ccccc1-c1ccc(C(=O)Nc2cccc(F)c2)o1 | 56.5% (active) |
| Cc1ccc(NC(=S)Nc2ccc(Cl)c(Cl)c2)c(OC(F)F)c1 | 45.8% (inactive) |

| SMILES | inhibition |
| --- | --- |
| O=C(COC(=O)CCSc1ccccc1)NCc1ccccc1Cl | 29.2% (inactive) |
| COc1ccc(-c2csc(N3C(=O)C4C5c6ccccc6C(c6ccccc65)[C@@H]4C3=O)n2)cc1 (stereo partly specified) | 34.7% (inactive) |
| Cc1ccc2cc(CN(Cc3ccco3)C(=O)NC3CCCCC3)c(=O)[nH]c2c1C | 42.8% (inactive) |
| Cc1cc(Cl)c(OCCCn2ccnc2)c(Br)c1 | 64.8% (active) |
| Cc1ccccc1OCC(=O)Nc1cccc(N(C)S(C)(=O)=O)c1 | 34.6% (inactive) |
| c1ccc(-c2c[nH]c3[n+]2CCCCC3)cc1 | 52.4% (active) |
| O=S(=O)(Nc1ccc(Oc2ncccn2)c(Cl)c1)c1ccc(F)cc1 | 32.6% (inactive) |
| CCOc1ccccc1NC(=O)/C=C/C(N)=O | 59.4% (active) |
| CCCc1cc(C(=O)O)c2ccccc2n1 | 39.6% (inactive) |
| COc1ccccc1N1CCN(CCCCCCOc2ccc(F)cc2)CC1 | 49.6% (inactive) |
| CN1CCN(S(=O)(=O)c2ccc(Br)c3nsnc23)CC1 | 45.2% (inactive) |
| Cc1ccc2nc(NC(=O)c3ccc4ncsc4c3)sc2c1 | 12.6% (inactive) |
| CCCCCCCCCCCCCCCC[n+]1ccc(/C=N/O)cc1 | 85.1% (active) |
| Cc1ccc(CN(C(=O)CNC(=O)c2cccs2)C(C(=O)NCC2CCCO2)c2ccccc2)cc1 (stereo unspecified) | 38.1% (inactive) |
| Nc1[nH]ncc1N=Nc1ccc(Cl)cc1 | 64.8% (active) |
| c1ccc(CC2CCN(c3nnnn3-c3ccccc3)CC2)cc1 | 39.6% (inactive) |
| Cc1[nH][nH]c(=O)c1C(c1c(C)[nH][nH]c1=O)c1cn(Cc2ccc(Cl)c(Cl)c2)c2ccccc12 | 61.2% (active) |
| COC(=O)c1ccccc1NC(=O)C1CCN(C(=O)c2cc(OC)cc(OC)c2)CC1 | 34.1% (inactive) |
| C=CCNC(=S)N/N=C(\C)c1ccccn1 | 90.2% (active) |
| CS(=O)(=O)c1nc(-c2ccco2)cc(C(F)(F)F)n1 | 90.7% (active) |
| CC(/C=N/NC(=O)c1c(Br)cnn1C)=C\c1ccccc1 | 56.6% (active) |
| COc1ccccc1NC1=C(N2CCCCC2)C(=O)c2ccccc2C1=O | 81.7% (active) |
| CCOC(=O)n1c(=O)n(Cc2ccccc2)c2ccccc21 | 47.1% (inactive) |
